# Data reported in ChEMBL document CHEMBL1961873, “Compounds: GSK PKIS; Assays: Nanosyn kinase panel” (2012).
# Tests used:
# [1] = target: Dual specificity protein kinase CLK3 (Homo sapiens) (UniProt P49761); conditions: at 1 µM;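 note: each value is the mean inhibition of CLK3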
# [2] = target: Dual specificity tyrosine-phosphorylation-regulated kinase 1A (Homo sapiens) (UniProt Q13627); conditions: at 0.1 µM
# [3] = target: Dual specificity tyrosine-phosphorylation-regulated kinase 1A (Homo sapiens) (UniProt Q13627); conditions: at 1 µM
# [4] = target: Dual specificity tyrosine-phosphorylation-regulated kinase 1B (Homo sapiens) (UniProt Q9Y463); conditions: at 0.1 µM
# Sequence of Dual specificity tyrosine-phosphorylation-regulated kinase 1B (Homo sapiens) (Q9Y463 whole entry, looked up): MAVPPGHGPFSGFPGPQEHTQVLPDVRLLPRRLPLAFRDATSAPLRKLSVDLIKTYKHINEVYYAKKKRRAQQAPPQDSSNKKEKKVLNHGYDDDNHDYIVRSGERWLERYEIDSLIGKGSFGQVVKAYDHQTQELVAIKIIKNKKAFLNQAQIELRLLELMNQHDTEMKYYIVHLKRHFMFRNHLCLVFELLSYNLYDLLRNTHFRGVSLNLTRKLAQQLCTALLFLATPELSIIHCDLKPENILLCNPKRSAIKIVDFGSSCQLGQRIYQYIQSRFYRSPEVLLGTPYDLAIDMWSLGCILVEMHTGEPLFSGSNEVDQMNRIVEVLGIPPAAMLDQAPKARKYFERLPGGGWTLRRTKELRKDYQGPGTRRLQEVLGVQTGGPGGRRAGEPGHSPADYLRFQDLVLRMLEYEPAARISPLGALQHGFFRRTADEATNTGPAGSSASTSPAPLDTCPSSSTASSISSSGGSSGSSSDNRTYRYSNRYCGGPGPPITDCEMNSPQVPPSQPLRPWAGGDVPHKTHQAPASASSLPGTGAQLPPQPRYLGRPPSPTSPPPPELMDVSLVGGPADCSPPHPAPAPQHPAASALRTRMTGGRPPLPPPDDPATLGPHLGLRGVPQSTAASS
# [5] = target: Dual specificity tyrosine-phosphorylation-regulated kinase 1B (Homo sapiens) (UniProt Q9Y463); conditions: at 1 µM
# [6] = target: T1, Dual specificity tyrosine-phosphorylation-regulated kinase 2 (Homo sapiens) (UniProt Q92630); conditions: at 0.1 µM
# T1 sequence (whole entry): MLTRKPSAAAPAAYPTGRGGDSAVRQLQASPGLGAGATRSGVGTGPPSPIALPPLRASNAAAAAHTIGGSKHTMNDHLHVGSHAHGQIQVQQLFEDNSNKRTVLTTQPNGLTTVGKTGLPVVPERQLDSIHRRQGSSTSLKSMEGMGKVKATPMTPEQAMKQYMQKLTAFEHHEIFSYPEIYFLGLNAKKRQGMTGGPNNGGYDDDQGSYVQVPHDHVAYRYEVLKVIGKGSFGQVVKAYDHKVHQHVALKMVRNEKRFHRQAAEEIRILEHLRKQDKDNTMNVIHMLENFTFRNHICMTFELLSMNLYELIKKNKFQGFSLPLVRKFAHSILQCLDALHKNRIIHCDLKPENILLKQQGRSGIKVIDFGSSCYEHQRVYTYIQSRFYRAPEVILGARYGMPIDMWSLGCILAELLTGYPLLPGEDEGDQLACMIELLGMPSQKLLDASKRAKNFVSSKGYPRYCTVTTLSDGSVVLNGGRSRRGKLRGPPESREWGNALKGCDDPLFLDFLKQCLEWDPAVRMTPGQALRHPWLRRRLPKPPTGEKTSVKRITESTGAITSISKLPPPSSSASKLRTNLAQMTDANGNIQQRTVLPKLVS
# [7] = target: T1, Dual specificity tyrosine-phosphorylation-regulated kinase 2 (Homo sapiens); conditions: at 1 µM
# [8] = target: Glycogen synthase kinase-3 alpha (Homo sapiens) (UniProt P49840); conditions: at 0.1 µM
# Sequence of Glycogen synthase kinase-3 alpha (Homo sapiens) (P49840 2-483 limits assumed): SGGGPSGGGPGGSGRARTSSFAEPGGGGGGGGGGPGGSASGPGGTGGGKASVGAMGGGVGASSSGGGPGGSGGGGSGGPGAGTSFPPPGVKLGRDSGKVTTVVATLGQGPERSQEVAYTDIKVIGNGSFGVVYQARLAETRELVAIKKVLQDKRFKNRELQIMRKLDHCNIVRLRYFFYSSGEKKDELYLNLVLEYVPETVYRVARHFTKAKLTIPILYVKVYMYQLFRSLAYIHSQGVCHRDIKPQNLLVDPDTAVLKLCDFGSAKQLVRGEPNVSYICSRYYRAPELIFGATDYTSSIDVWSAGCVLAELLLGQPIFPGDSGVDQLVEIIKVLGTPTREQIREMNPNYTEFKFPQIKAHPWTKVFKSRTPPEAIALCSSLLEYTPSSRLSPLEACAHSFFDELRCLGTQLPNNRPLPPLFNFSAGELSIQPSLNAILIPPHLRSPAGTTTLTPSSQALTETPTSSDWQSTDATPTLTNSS
# [9] = target: Glycogen synthase kinase-3 alpha (Homo sapiens) (UniProt P49840); conditions: at 1 µM
# [10] = target: Glycogen synthase kinase-3 beta (Homo sapiens) (UniProt P49841); conditions: at 0.1 µM
# Sequence of Glycogen synthase kinase-3 beta (Homo sapiens) (P49841 whole entry, looked up): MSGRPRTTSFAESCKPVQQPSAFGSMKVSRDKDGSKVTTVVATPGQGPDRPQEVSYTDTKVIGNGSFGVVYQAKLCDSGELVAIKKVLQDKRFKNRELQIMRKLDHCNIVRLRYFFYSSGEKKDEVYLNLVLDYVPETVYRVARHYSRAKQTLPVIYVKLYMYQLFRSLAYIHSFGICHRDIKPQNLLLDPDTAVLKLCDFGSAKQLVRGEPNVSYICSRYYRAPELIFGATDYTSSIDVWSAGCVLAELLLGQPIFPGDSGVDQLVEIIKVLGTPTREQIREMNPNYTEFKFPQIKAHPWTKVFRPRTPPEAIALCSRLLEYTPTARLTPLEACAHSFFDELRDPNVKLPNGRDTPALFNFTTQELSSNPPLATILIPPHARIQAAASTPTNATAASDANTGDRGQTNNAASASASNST
# [11] = target: Glycogen synthase kinase-3 beta (Homo sapiens) (UniProt P49841); conditions: at 1 µM
# [12] = target: Homeodomain-interacting protein kinase 1 (Homo sapiens) (UniProt Q86Z02); conditions: at 0.1 µM
# Sequence of Homeodomain-interacting protein kinase 1 (Homo sapiens) (Q86Z02 whole entry, looked up): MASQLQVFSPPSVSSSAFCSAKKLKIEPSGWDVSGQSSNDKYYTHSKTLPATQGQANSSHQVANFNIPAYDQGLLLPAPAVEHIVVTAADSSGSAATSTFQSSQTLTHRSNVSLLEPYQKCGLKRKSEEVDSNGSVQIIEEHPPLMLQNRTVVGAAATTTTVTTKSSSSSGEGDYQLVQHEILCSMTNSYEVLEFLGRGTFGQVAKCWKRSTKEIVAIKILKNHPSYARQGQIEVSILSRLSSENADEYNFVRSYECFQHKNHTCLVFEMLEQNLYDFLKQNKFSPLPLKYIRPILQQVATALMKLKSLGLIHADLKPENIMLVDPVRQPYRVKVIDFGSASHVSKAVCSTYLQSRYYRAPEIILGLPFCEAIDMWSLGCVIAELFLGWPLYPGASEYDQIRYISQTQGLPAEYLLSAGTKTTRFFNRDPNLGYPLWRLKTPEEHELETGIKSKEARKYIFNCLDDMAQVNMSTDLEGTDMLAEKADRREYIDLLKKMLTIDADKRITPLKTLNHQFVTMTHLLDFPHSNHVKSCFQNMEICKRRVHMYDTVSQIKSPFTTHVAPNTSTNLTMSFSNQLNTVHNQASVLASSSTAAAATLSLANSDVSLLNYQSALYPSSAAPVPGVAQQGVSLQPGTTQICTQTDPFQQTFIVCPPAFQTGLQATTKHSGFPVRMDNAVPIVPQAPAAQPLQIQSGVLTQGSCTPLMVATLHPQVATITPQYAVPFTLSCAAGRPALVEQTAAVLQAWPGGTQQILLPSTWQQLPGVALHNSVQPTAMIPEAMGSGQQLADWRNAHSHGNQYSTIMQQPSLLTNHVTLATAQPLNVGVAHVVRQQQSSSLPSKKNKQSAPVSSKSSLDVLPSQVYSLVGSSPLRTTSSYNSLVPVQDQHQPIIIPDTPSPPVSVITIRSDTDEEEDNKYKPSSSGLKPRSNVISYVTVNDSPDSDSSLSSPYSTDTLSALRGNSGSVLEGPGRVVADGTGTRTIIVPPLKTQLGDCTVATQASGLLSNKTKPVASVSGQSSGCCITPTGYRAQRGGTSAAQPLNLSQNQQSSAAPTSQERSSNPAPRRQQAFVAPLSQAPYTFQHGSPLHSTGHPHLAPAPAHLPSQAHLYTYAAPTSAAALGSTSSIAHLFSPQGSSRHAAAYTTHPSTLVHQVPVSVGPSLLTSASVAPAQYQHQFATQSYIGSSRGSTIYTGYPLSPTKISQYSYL
# [13] = target: Homeodomain-interacting protein kinase 1 (Homo sapiens) (UniProt Q86Z02); conditions: at 1 µM
# [14] = target: T2, Homeodomain-interacting protein kinase 4 (Homo sapiens) (UniProt Q8NE63); conditions: at 0.1 µM
# T2 sequence (whole entry): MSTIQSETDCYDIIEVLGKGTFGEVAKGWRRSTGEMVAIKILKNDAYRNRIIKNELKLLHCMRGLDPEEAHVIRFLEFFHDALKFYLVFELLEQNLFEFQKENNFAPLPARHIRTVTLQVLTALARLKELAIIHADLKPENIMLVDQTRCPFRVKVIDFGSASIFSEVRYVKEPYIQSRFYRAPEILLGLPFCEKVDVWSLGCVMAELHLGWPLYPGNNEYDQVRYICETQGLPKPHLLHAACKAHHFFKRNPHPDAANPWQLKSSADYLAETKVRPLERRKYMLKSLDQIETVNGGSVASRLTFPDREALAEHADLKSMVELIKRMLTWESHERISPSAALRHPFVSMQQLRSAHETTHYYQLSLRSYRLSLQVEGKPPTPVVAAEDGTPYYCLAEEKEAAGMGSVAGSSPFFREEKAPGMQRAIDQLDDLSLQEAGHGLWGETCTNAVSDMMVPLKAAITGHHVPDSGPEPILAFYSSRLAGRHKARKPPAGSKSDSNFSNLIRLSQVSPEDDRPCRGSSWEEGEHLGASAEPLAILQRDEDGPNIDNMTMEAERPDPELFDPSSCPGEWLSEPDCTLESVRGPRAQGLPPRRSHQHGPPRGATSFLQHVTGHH
# [15] = target: T2, Homeodomain-interacting protein kinase 4 (Homo sapiens); conditions: at 1 µM
# [16] = target: Mitogen-activated protein kinase 9 (Homo sapiens) (UniProt P45984); conditions: at 0.1 µM
# Sequence of Mitogen-activated protein kinase 9 (Homo sapiens) (P45984 whole entry, looked up): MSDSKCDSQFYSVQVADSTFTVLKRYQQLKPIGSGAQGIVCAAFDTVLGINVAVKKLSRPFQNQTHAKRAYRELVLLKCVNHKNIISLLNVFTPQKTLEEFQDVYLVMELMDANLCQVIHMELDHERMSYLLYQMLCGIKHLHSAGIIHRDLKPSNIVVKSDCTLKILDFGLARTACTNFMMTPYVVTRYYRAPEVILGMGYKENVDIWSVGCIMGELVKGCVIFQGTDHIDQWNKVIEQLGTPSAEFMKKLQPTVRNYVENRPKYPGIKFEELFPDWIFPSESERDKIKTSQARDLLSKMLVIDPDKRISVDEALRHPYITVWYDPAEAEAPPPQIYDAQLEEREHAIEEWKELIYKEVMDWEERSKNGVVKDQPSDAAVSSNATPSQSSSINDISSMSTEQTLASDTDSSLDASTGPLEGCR
# [17] = target: Mitogen-activated protein kinase 9 (Homo sapiens) (UniProt P45984); conditions: at 1 µM
# [18] = target: Mitogen-activated protein kinase 1 (Homo sapiens) (UniProt P28482); conditions: at 0.1 µM
# Sequence of Mitogen-activated protein kinase 1 (Homo sapiens) (P28482 whole entry): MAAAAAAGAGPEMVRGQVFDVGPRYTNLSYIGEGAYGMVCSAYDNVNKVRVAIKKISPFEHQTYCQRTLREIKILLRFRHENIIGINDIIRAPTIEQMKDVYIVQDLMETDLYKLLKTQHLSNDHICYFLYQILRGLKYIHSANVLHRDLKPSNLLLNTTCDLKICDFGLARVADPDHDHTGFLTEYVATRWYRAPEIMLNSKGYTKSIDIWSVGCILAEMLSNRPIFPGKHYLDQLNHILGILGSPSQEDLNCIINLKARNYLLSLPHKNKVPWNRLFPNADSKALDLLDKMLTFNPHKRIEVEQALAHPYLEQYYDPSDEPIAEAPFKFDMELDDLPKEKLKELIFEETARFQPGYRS
# [19] = target: Mitogen-activated protein kinase 1 (Homo sapiens) (UniProt P28482); conditions: at 1 µM
# [20] = target: Mitogen-activated protein kinase 3 (Homo sapiens) (UniProt P27361); conditions: at 0.1 µM;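 note: each value is a mean inhibition figure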
# Sequence of Mitogen-activated protein kinase 3 (Homo sapiens) (P27361 whole entry): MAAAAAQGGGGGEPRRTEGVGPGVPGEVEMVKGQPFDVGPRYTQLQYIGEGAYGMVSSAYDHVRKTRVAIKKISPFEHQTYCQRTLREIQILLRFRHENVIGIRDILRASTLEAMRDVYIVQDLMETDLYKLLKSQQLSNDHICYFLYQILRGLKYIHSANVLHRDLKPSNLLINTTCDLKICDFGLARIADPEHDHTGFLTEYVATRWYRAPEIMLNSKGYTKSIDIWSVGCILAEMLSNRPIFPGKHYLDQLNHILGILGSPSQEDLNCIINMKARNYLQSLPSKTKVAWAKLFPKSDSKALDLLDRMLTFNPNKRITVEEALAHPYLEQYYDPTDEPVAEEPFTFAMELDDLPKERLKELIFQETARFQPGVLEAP
# Sequence of Dual specificity protein kinase CLK3 (Homo sapiens) (P49761 whole entry, looked up): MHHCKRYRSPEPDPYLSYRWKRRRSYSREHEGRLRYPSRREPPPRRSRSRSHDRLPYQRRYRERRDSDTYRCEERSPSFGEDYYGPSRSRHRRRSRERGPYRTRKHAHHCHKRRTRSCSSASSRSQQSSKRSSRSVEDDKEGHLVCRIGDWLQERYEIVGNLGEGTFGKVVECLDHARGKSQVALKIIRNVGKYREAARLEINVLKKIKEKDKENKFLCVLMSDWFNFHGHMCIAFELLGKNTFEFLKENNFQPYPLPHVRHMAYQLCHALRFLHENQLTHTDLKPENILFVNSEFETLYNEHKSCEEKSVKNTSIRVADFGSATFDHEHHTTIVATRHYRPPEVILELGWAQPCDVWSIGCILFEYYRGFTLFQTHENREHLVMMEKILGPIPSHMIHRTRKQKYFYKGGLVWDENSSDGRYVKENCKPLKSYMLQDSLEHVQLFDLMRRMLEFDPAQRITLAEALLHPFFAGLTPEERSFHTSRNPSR
SMILES,inhibition [1],inhibition [2],inhibition [3],inhibition [4],inhibition [5],inhibition [6],inhibition [7],inhibition [8],inhibition [9],inhibition [10],inhibition [11],inhibition [12],inhibition [13],inhibition [14],inhibition [15],inhibition [16],inhibition [17],inhibition [18],inhibition [19],inhibition [20]
Cc1cc(Cl)cc2c1NC(=O)C2=NNc1ccc(S(N)(=O)=O)cc1,0.83%,1.45%,2.28%,-0.62%,1.24%,0.8%,2.04%,2.99%,6.57%,1.19%,5.76%,1.47%,1.67%,0.61%,2.42%,-0.14%,2.41%,4.09%,2.74%,2.98%
c1ccc(Nc2ncc(-c3ccccc3)o2)cc1,1.62%,3.02%,2.66%,-0.02%,1.13%,4.52%,5.66%,4.96%,15.8%,5.53%,13.3%,-2.56%,3.15%,1.19%,6.31%,6.78%,12.9%,6.94%,7.41%,6.5%
CS(=O)(=O)Nc1cccc(-c2ccc3c(NC(=O)C4CC4)n[nH]c3c2)c1,0.41%,-0.85%,2.54%,-0.36%,0.44%,1.73%,0.58%,2.17%,10.3%,1.76%,9.5%,-3.76%,0.93%,-0.79%,-0.86%,2.2%,0.27%,-0.71%,1.14%,2.44%
CN1CCN(C(=O)c2ccc(NC(=O)Nc3ccc(N(C)c4ccnc(Nc5ccc(CS(C)(=O)=O)cc5)n4)cc3)cc2)CC1,-0.46%,-0.03%,-2.1%,0.37%,-2.01%,2.14%,4.06%,2.9%,4.98%,1.98%,4.51%,-3.22%,5.55%,0.53%,9.14%,0.8%,12.4%,1.77%,11.2%,2.64%
FC(F)(F)c1ccc(-c2nn3ncccc3c2-c2ccnc(Nc3ccc4c(c3)OCCO4)n2)cc1,5.27%,5.25%,6.32%,4.87%,5.88%,-0.81%,0.53%,6.66%,6.68%,7.6%,9.99%,9.14%,7.72%,9.55%,11.2%,3%,32.6%,1.76%,-1.13%,3.25%
CCOc1nccc2c1nc(-c1nonc1N)n2CC,2.9%,1.13%,3.41%,0.32%,2.83%,1.54%,2.84%,3.1%,10.2%,3.37%,11.9%,5.35%,9.39%,6.7%,12.2%,1.55%,1.43%,4.78%,4.07%,5.64%
Cc1ccc(NC(=O)CC2CC2)cc1-c1ccc(C(=O)NCC2CC2)cc1,1.83%,0.93%,3.49%,0.61%,1.49%,2.06%,2.68%,2.32%,2.3%,1.75%,3.08%,-0.11%,1.56%,2.64%,4.19%,3.4%,3.8%,2.01%,3.96%,5.26%
COc1ccc(-c2nn3ncccc3c2-c2ccnc(Nc3cccc(C(F)(F)F)c3)n2)cc1,0.95%,2.09%,1.66%,-0.34%,1.16%,1.77%,0.78%,2.36%,2.7%,1.41%,3.78%,0.13%,-1.85%,0.75%,1.33%,3.29%,8.16%,6.52%,5.12%,0.87%
CC(C)c1ccc(Nc2nccc(-c3cnn4ncccc34)n2)cc1,14%,40.6%,81.2%,43.4%,82.1%,2.73%,14%,35.6%,76%,31.3%,75.4%,57.9%,87.8%,11.2%,50.6%,5.25%,27%,3.14%,9.29%,0.92%
